Screening data deposited in PubChem BioAssay by National Center for Advancing Translational Sciences (NCATS).
In the library only some 0.31% were active in any assay of this set; here they are far more common.
TRPML1 inh – inhibitors of human TRPML1 channel | 0.02% of 390,000 active | TRPML1-inducible cells, Ca2+ dye fluorescence, FDSS; hits give low values; inhibition of EC80 agonist-evoked calcium signal | activity change, negative = inhibition, % (concentration not given with the values) | Q9GZU1; in the data active = activity change below about -50%; inconclusive = between about -30% and that limit;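 note: stimulus is agonist 54-4 at its EC80 concentration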
Target sequence (Q9GZU1 whole entry, looked up): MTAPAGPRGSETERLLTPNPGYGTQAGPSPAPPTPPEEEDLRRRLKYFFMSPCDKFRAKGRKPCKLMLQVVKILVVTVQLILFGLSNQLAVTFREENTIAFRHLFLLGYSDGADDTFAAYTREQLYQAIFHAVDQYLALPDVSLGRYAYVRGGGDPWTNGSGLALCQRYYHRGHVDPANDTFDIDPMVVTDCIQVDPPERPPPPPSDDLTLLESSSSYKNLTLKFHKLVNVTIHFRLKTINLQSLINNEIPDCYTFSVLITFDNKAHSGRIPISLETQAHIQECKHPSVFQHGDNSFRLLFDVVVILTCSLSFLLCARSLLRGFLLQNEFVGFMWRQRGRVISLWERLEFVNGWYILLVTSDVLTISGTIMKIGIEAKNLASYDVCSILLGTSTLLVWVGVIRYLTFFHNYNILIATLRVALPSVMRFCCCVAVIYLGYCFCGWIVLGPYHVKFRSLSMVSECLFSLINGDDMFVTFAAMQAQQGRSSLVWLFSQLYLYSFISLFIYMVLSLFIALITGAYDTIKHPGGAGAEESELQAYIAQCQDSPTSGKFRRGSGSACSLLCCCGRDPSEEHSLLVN
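Calcium fluorescence in TRPML1-DL cells induced overnight with Tet: a 110 s read after compound pin addition, then a 110 s antagonist read after challenge with 54-4 at 4 uM final (EC80).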
TRPV1 potentiator – potentiators of human vanilloid receptor 1 (TRPV1). Q8NER1. TRPV1-expressing cells, Fluo-8 calcium influx, capsaicin EC20 potentiation. potentiation, % at 8.33 µM. 0.02% of 320,000 active. AID 540277; in the data active = potentiation above about 80%; inconclusive = between about 30% and that limit
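Fluo-8 calcium influx in TRPV1-expressing cells, kinetic read (ex 480/em 520 nm). Compound added and read 3 min for agonist activity, followed by capsaicin at EC20 final and 2 min further read for enhancement.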
TRPML1 agonist – agonists of human TRPML1 channel. Q9GZU1. TRPML1-expressing cells, Ca2+ dye fluorescence, FDSS. activation, % (no concentration beside the values). 0.12% of 410,000 active. AID 624414; in the data active = activation above about 50%; inconclusive = mostly about 30% to 49%
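TRPML1-DL cells, Tet-induced overnight (~16 h, 37 degrees C), loaded 45-90 min at room temperature with Ca8 no-wash calcium dye plus quencher. FDSS fluorescence: 10 s baseline, compound pin-transfer, 110 s agonist read, then EC80 54-4 (4uM final) and 110 s antagonist read.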
TRPV1 ag – human TRPV1 agonism | 0.19% of 320,000 active | Q8NER1 | activation, % at 8.33 µM | AID 540275 | TRPV1-expressing cells, Fluo-8 calcium influx, agonist mode; in the data active = activation above about 80%; inconclusive = between about 30% and that limit
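Cells expressing TRPV1 were dye-loaded with Fluo-8 and read kinetically: 10 s baseline, 3 min after compound (agonist portion), then 2 min after EC20 capsaicin (allosteric enhancer portion). Calcium-bound dye fluorescence at 480/520 nm.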
Large screens that a line does not name were inactive.

COc1cc(/C=C2/SC(=S)N(Cc3ccccc3)C2=O)ccc1OCC(=O)O	none
O=C(Nc1ccc(Cl)c(Cl)c1)C1=Cc2ccccc2OC1	TRPV1 ag 88
CCc1ccc(Nc2nnc(SC(C)C(=O)NC3CC3)s2)cc1 (configuration not stated)	none (no result: TRPV1 potentiator, TRPV1 ag)
COC(=O)/C=C/c1ccc2c(c1)S(=O)(=O)N(C1CCCC1)[C@H]2CC(=O)OC	none (no result: TRPML1 inh, TRPV1 potentiator, TRPV1 ag)
N#C/C(=C\c1coc2ccc(O)cc2c1=O)C(=O)Nc1nc2ccccc2s1	TRPML1 agonist 72.4, TRPV1 ag inconclusive
CCCOc1cccc(OCCSc2nc(C)cc(=O)[nH]2)c1	TRPV1 ag 81.6
CC(C)(C)n1ncc2c(=O)n(Cc3ccccc3C(F)(F)F)cnc21	none (no result: TRPV1 potentiator, TRPV1 ag)
CN1CCN(C(=O)/C=C/c2cn(-c3ccccc3)nc2-c2ccc3c(c2)OCCO3)CC1	TRPV1 ag inconclusive
COc1cc(N2Cc3ccccc3C2)ccc1C=O	TRPV1 potentiator 93.7
C/C(CC(=O)Nc1cc(C)ccn1)=N\NC(=O)c1ccccc1C	TRPML1 agonist 61.2
Cc1ccc(CNC(=O)CSCc2ccccc2)cc1	TRPV1 ag inconclusive
O=C(CS(=O)(=O)c1cccc2nsnc12)NCc1ccc(Cl)cc1	none (no result: TRPV1 potentiator, TRPV1 ag)
CCN(CC)c1ccc(C=C2C(=O)OC(c3ccccc3)OC2=O)cc1 (configuration not stated)	none
Cc1ccccc1C(=O)Nc1nnc(-c2ccc(C(C)(C)C)cc2)s1	TRPV1 potentiator 82.7
O=C(Nc1ccc2c(c1)CCC2)c1cc(F)cc(F)c1	TRPV1 ag inconclusive
COc1ccc(CCNC(=O)CCCn2nc(C)c3sc4ccccc4c3c2=O)c(OC)c1	none (no result: TRPV1 potentiator, TRPV1 ag)
CN1CCN(S(=O)(=O)c2ccc(N(C)Cc3ccc(OC(F)F)cc3)c([N+](=O)[O-])c2)CC1	TRPML1 agonist 53
Cc1ccc(C2/C(=C(\O)c3c(C)nc4c(C)cccn34)C(=O)C(=O)N2CCN(C)C)o1 (configuration not stated)	none (no result: TRPV1 potentiator, TRPV1 ag)
COc1cccc(NC(=O)c2ccc3c(c2)CCCC3)c1	TRPV1 ag inconclusive
COc1cc(OC)c(/C=C/c2cc3ccccc3c[n+]2C)c(OC)c1	none (no result: TRPML1 inh, TRPV1 potentiator, TRPV1 ag)
CC(C)(C)c1ccc(NC(=S)NCc2cccnc2)cc1	TRPV1 ag 86
Cc1ccc(C2=NS(=O)(=O)N(C)C(C(=O)NCc3ccccn3)=C2)cc1	none
CC(C)(C)n1ncc2c(=O)n(Cc3ccccc3F)cnc21	none (no result: TRPV1 potentiator, TRPV1 ag)
COc1ccc(Nc2ncnc3c2oc2ccccc23)cc1	TRPV1 ag 93
CCN(CC)c1ccc(/C=C(/C#N)c2nc3ccc(C)cc3[nH]2)c(OC(C)C)c1	TRPV1 ag 85.4
Cc1cccc(Cn2cnc3c(cnn3C(C)(C)C)c2=O)c1F	none (no result: TRPV1 potentiator, TRPV1 ag)
CC(O)CN(CC(C)O)c1ccc2c(c1)Cc1cc([N+](=O)[O-])ccc1-2 (configuration not stated)	TRPML1 agonist 83 (no result: TRPV1 potentiator, TRPV1 ag)
CCOC(=O)[C@H]1[C@H]2COc3ccc(Cl)cc3[C@@H]2N2C(=O)c3cc(OC)ccc3NC(=O)[C@@]12C	TRPV1 ag inconclusive
COc1ccc(Oc2ncnc3c2oc2ccccc23)cc1	none (no result: TRPV1 potentiator, TRPV1 ag)
c1ccc(-c2csc(N3CCN(c4ccccn4)CC3)n2)cc1	TRPV1 ag 101
Cc1cccc(N2CCN(S(=O)(=O)c3c(C(=O)N4CCC(C)CC4)c(C)n(C)c3C)CC2)c1C	TRPML1 agonist inconclusive (no result: TRPV1 potentiator, TRPV1 ag)
CCN1/C(=C/C=C/c2oc3ccc4ccccc4c3[n+]2CC)Oc2ccc3ccccc3c21	TRPML1 agonist 63.0
Cc1ccc(C2/C(=C(\O)c3c(C)nc4ccccn34)C(=O)C(=O)N2CCN(C)C)o1 (configuration not stated)	TRPML1 inh -56
CCN(CC)c1ccc(/C=C/C(=O)C2C(=O)C=C(C)OC2=O)cc1 (configuration not stated)	TRPML1 agonist 127, TRPV1 ag 94
CCCCCC1CCC(C(=O)N2CCOCC2)CC1 (configuration not stated)	TRPV1 ag 94
Cc1nn(-c2ccccn2)c2nc(-c3cccs3)cc(C(=O)NCc3ccco3)c12	TRPV1 ag 82.7
CCc1cccc(C)c1NC(=O)C1CCN(c2nnc(C)c3c(C)n(-c4ccccc4)nc23)CC1	none (no result: TRPV1 potentiator, TRPV1 ag)
O=C(Nc1ccc2c(c1)CCC2)c1cccc(F)c1	TRPV1 ag 97.4
Cc1ccc(CNC(=O)CSCc2ccc(F)cc2)cc1	TRPV1 ag 80.6
CCOC(=O)c1[nH]c(C)c(CCC(=O)N2CCN(c3cc(Cl)ccc3C)CC2)c1C	none (no result: TRPV1 potentiator, TRPV1 ag)
CC(=O)c1cccc(NC(=O)NC2CCCc3ccccc32)c1 (configuration not stated)	TRPV1 ag 82.6
O=C(Nc1ccc(N2CCCC2)cc1)c1cccc(Cl)c1Cl	TRPV1 ag 81.5
Cc1ncoc1C(=O)NC1CC(C)(C)Cc2c1cnn2-c1ccc(F)cc1 (configuration not stated)	TRPV1 ag 84.5
Cc1cc2oc(C(=O)Nc3cccnc3)c(C)c2cc1C	TRPV1 ag 85.0
CC(C)(C)n1nnnc1C(c1ccccc1F)N(Cc1ccco1)CC1CCCO1 (configuration not stated)	TRPML1 agonist 66.1, TRPV1 ag inconclusive
CCCNC(=S)N1CCN(C(c2ccccc2)c2ccccc2)CC1	TRPV1 ag inconclusive
CCCCCCC[n+]1ccc(/C=C/c2c[nH]c3ccccc23)c2ccccc21	none (no result: TRPML1 inh, TRPV1 potentiator, TRPV1 ag)
CC(C)CC(c1nnnn1C(C)C)N1CCN(C(=O)c2ccco2)CC1 (configuration not stated)	none
Cc1cc[n+](CCC2CCCCC2)c2ccccc12	none (no result: TRPML1 inh, TRPV1 potentiator, TRPV1 ag)
COc1cc(Cl)c(C)cc1NC(=O)c1cnc(N2CCCCC2)c2ccccc12	TRPML1 agonist 69 (no result: TRPV1 potentiator, TRPV1 ag)
CCCOc1cc(N(CC)CC)ccc1/C=C(/C#N)c1nc2ccc(C)cc2[nH]1	TRPML1 agonist inconclusive, TRPV1 ag inconclusive
Nc1ccc2c(c1)Cc1cc([N+](=O)[O-])ccc1-2	TRPML1 agonist inconclusive
CCCCNC(=S)N1CCN(C(c2ccccc2)c2ccccc2)CC1	TRPV1 ag 81
CC(C)(C)C(=O)NCC(c1ccc2c(c1)OCO2)N1CCOCC1 (configuration not stated)	none (no result: TRPV1 potentiator, TRPV1 ag)
CCc1ccc(Nc2nnc(SC3CCOC3=O)s2)cc1 (configuration not stated)	TRPV1 ag 82
O=C(Nc1ccc(N2CCCC2)cc1)c1ccc([N+](=O)[O-])cc1Cl	none
Cc1nnc(NC(=O)c2sc3nc(-c4cccs4)cc(C(F)(F)F)c3c2N)s1	TRPML1 agonist 51.8
Cc1ccc(-n2nnnc2CNC(=O)C(C)(C)C)cc1C	none (no result: TRPV1 potentiator, TRPV1 ag)
CN(C)c1ccc(NC(=O)Cn2cc(S(=O)(=O)Cc3ccccc3Cl)c3ccccc32)cc1	none (no result: TRPV1 potentiator, TRPV1 ag)
COc1cccc(CN(Cc2ccco2)C(c2ccc(F)cc2)c2nnnn2C(C)(C)C)c1 (configuration not stated)	TRPML1 agonist 105.6
CC(=O)c1cccc(NC(=O)c2ccc3c(c2)CCCC3)c1	TRPV1 ag 87.0
COCCNC(=O)CCc1c(C)nc2c(c(C)nn2-c2ccc(C)cc2)c1C	TRPV1 ag 85
CCOC(=O)[C@H]1[C@H]2COc3ccc(OC)cc3[C@@H]2N2C(=O)c3ccc(Cl)cc3NC(=O)[C@@]12C	TRPV1 potentiator inconclusive, TRPV1 ag 90
CC(=O)c1ccc(NC(=O)NC2CCCc3ccccc32)cc1 (configuration not stated)	TRPV1 ag inconclusive
